# In PubChem BioAssay (NCATS):
# Inconclusive results are not listed. Active and inactive are the calls of the source. Unless noted, calls come from the whole dose curve; as a rule, active = well fitted curve in the direction sought with a large enough effect; inconclusive = small, poorly fitted or top-dose-only effect, or another doubt; inactive = no such curve, though single readings can be large; an effect the other way counts as inactive or inconclusive.
# Assays:
# [1] = Quantitative High-Throughput drug screen in 47 multiple myeloma cell lines against the NCATS MIPE library collection: UTMC2_PLB cell viability assay (AID 1919868); settings: CellTiter-Glo ATP luminescence, 48 h; viability (% of DMSO control): at 45.8 µM (top of the series); note: nearly all actives have a fitted effect of over 55% in size
# Outline: (§1)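 500 cells/well per myeloma line exposed to pinned MIPE 4.0 compounds for 48 h at 37 °C, 5% CO2. Viability read as ATP by CellTiter-Glo luminescence, normalised to DMSO-only (100%) and media-only (0%) wells.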
# [2] = Quantitative High-Throughput drug screen in 47 multiple myeloma cell lines against the NCATS MIPE library collection: OPM2_DSMZ cell viability assay (AID 1919872); note: nearly all actives have a fitted effect of over 30% in size; note: potency is the fitted concentration of half-maximal effect
# Outline: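 Approved and investigational drugs from MIPE 4.0 were added by pin tool to 500 cells per well. After 48 hours at 37C, ATP-based CellTiter-Glo luminescence indicated remaining viability.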
# [3] = Quantitative High-Throughput drug screen in 47 multiple myeloma cell lines against the NCATS MIPE library collection: KMS28BM_JCRB cell viability assay (AID 1919874); note: nearly all actives have a fitted effect of over 35% in size; note: potency is the fitted concentration of half-maximal effect
# Outline: as §1
# [4] = qHTS for identification of novel therapeutic agents for treatment of microphthalmiaassociated transcription factor (MiT) renal cell carcinoma (RCC) (AID 1963991); settings: CellTiter-Glo, 48 h, stronger effect = lower value
# Outline: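 Three TFE3-fusion RCC lines (UOK109, UOK124, UOK145), 500 cells/well in complete medium, were treated with MIPE 4.0 compounds for 48 hours at 37 C. Viability was by CellTiter-Glo luminescence, normalized to DMSO (100%) and empty wells (0%); curves fitted over 11 concentrations.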
# [5] = Quantitative High-Throughput drug screen in 47 multiple myeloma cell lines against the NCATS MIPE library collection: PE2_PLB cell viability assay (AID 1919869); note: nearly all actives have a fitted effect of over 35% in size; note: potency is the fitted concentration of half-maximal effect
# Outline: as §1
# [6] = Quantitative High-Throughput drug screen in 47 multiple myeloma cell lines against the NCATS MIPE library collection: PCM6_Riken cell viability assay (AID 1919870); note: nearly all actives have a fitted effect of over 30% in size; note: potency is the fitted concentration of half-maximal effect
# Outline: as §1
# [7] = Quantitative High-Throughput drug screen in 47 multiple myeloma cell lines against the NCATS MIPE library collection: RPMI8226_ATCC cell viability assay (AID 1919871); note: nearly all actives have a fitted effect of over 30% in size; note: potency is the fitted concentration of half-maximal effect
# Outline: as §1
# [8] = qHTS drug screen for cell cycle checkpoint inhibitors in PARPi-resistant BRCA-mutant ovarian cancer cell lines. (AID 1963452; calls by dose curve); settings: PEO1/OlaR viability, CellTiter-Glo luminescence, 96 h, stronger effect = lower value
# Outline: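 PEO1, PEO4 and PEO1/OlaR ovarian cancer cells, 600 per well, exposed 96 h at 37C to a dilution series. Viability read by CellTiter-Glo luminescence, normalized to DMSO and empty wells; activity summarized as Z-AUC.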
# [9] = target: Cytochrome P450 3A4 (Homo sapiens) (UniProt P08684); test: qHTS for inhibitors of CYP3A4 against the NCATS DSHEA and TCM libraries (AID 1919971);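 note: % is set by controls: 0 for no effect and ±100 for the full control effect; inhibition lowers luminescence from luciferin made by CYP3A4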
# Cytochrome P450 3A4 (Homo sapiens), sequence (P08684 whole entry, looked up): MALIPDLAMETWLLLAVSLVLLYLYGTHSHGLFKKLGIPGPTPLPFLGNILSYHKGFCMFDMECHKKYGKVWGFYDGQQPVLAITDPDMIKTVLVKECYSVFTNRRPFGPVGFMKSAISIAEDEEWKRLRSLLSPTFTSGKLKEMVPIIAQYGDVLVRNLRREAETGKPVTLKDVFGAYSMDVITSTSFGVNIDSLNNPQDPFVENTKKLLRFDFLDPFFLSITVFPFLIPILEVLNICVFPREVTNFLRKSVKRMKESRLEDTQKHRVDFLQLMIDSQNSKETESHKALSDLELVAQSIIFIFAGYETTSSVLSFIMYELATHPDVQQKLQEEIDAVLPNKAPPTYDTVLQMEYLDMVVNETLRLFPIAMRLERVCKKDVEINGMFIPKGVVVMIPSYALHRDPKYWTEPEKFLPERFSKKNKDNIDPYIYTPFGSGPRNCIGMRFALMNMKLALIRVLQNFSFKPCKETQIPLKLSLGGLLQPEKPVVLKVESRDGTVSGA
# Outline: (§2)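 Luminescent P450-Glo format: compounds preincubated 15 min with enzyme and luciferin substrate, reaction run 30-45 min after NADPH regeneration solution. Intraplate controls: ketoconazole for CYP3A4 and CYP2C19, sulfaphenazole for CYP2C9.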
# [10] = target: Cytochrome P450 2D6 (Homo sapiens) (UniProt P10635); test: qHTS for inhibitors of CYP2D6 against the NCATS DSHEA and TCM libraries (AID 1919972); note: % is set by controls: 0 for no effect and ±100 for the full control effect
# Cytochrome P450 2D6 (Homo sapiens), sequence (P10635 whole entry, looked up): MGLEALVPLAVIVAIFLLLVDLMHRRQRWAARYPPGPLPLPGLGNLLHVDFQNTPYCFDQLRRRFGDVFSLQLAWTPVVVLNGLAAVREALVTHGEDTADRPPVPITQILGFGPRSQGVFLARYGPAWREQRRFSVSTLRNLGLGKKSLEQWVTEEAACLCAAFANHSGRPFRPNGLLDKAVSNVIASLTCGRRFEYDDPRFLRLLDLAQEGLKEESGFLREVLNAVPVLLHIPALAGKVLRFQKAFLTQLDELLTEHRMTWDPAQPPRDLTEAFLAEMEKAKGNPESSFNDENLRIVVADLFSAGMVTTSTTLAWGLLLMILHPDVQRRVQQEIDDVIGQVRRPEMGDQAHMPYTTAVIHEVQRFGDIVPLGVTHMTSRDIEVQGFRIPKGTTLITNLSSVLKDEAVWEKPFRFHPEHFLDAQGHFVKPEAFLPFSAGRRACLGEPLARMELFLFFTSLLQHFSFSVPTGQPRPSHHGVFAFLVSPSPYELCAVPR
# Outline: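 Luminescent P450-Glo read-out of CYP2D6 turnover of a luciferin substrate after NADPH-driven reaction of 30-45 min at room temperature. Compounds were first preincubated 15 min with enzyme at titrated concentrations; quinidine was the intraplate control.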
# [11] = target: Cytochrome P450 2C9 (Homo sapiens) (UniProt P11712); test: qHTS for inhibitors of CYP2C9 against the NCATS DSHEA and TCM libraries (AID 1919973);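 note: luminogenic pro-luciferin CYP2C9 substrate turned into luciferin with NADPH regeneration; % is set by controls: 0 for no effect and ±100 for the full control effect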
# Cytochrome P450 2C9 (Homo sapiens), sequence (P11712 whole entry, looked up): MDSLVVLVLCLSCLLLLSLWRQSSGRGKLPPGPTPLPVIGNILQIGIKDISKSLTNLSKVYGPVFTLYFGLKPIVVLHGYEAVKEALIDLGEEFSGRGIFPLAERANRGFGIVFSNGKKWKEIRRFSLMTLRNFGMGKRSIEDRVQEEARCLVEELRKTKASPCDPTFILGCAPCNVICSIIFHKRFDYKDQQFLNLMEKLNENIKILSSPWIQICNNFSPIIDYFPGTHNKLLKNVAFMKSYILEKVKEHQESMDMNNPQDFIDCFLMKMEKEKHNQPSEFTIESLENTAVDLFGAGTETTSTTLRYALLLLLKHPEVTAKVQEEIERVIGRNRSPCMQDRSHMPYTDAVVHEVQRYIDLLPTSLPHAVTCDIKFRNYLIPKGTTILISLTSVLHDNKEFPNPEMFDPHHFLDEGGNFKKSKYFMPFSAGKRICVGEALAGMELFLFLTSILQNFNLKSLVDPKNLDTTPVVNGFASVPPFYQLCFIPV
# Outline: as §2
# [12] = KB-3-1 P-gp reporter qHTS against the NCATS DSHEA and TCM libraries (AID 1919975); note: 0% is about no effect
# Outline: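 Parental KB-3-1 cells, 500 cells/well, in DMEM with 10% FBS, exposed 72 h at 37 C to compounds in concentration-response. Viability read by CellTiter-Glo luminescence after 30 min at room temperature.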
# [13] = qHTS Counterscreen for compound interference against the NCATS DSHEA and TCM libraries (AID 1919978); settings: firefly luciferase detection reagent interference, luminescence;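 note: compounds preincubated with 1 µM D-luciferin or buffer before detection reagent; % of control where 0% means no effect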
# Outline: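 Firefly luciferase detection reagent was added after compounds (19.5 nM–39.8 uM final) had been incubated 15 min at room temperature with 1 uM D-luciferin or with 100 mM phosphate buffer alone. Luminescence was read after 30 min at room temperature.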
# [14] = Dual reporter qHTS for agonist of Pregnane X Receptor (hPXR) against the NCATS DSHEA and TCM libraries: Fluorescence readout (AID 1920058); note: 0% is about no effect
# Outline: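 hPXR-Luc HepG2 cells, 2000/well in charcoal-stripped serum, attached 5 h, dosed for ~24 h at 37 °C. Fluorescence read is CellTiter-Fluor viability (Ex/Em 405/540 nm); rifampicin positive, tetraoctyl ammonium bromide (92 µM) cytotoxicity controls.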
# [15] = target: Nuclear receptor subfamily 1 group I member 2 (Homo sapiens) (UniProt O75469); test: Dual reporter qHTS for agonist of Pregnane X Receptor (hPXR) against the NCATS DSHEA and TCM libraries: Luminescence readout (AID 1920059); note: 0% is about no effect
# Nuclear receptor subfamily 1 group I member 2 (Homo sapiens), sequence (O75469 whole entry, looked up): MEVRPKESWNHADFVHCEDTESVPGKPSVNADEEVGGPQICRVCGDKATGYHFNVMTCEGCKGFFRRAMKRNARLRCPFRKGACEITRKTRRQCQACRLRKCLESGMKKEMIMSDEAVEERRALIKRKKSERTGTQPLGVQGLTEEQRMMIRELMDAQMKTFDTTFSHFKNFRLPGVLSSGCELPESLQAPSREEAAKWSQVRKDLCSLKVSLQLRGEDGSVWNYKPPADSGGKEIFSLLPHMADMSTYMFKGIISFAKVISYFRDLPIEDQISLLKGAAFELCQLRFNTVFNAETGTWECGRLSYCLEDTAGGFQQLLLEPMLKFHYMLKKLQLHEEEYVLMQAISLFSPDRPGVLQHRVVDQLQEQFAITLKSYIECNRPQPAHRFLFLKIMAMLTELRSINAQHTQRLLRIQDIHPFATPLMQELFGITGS
# Outline: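 hPXR-Luc HepG2 cells, 2000/well in 5% charcoal-stripped FBS medium, attached 5 h, then exposed 24 h at 37C to compounds. Viability by CellTiter-Fluor, then luciferase luminescence with ONE-Glo.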
# [16] = target: Nuclear receptor subfamily 1 group I member 2 (Homo sapiens) (UniProt O75469); test: Dual reporter qHTS for antagonist of Pregnane X Receptor (hPXR) against the NCATS DSHEA and TCM libraries: Luminescence Readout (AID 1920060);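 note: HepG2 cells carrying hPXR luciferase reporter stimulated with rifampicin at 2 µM; 0% is about no effect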
# Outline: (§3)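 hPXR-Luc HepG2 cells exposed 24 h at 37 C to compounds with 2 uM rifampicin in antagonist mode; luciferase luminescence measured by ONE-Glo, with CellTiter-Fluor viability read beforehand.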
# [17] = Dual reporter qHTS for antagonist of Pregnane X Receptor (hPXR) against the NCATS DSHEA and TCM libraries: Fluorescence Readout (AID 1920061); note: 0% is about no effect
# Outline: as §3
# [18] = Quantitative High-Throughput drug screen in 47 multiple myeloma cell lines against the NCATS MIPE library collection: KMS11_JCRBsus cell viability assay (AID 1919873); note: nearly all actives have a fitted effect of over 50% in size; note: potency is the fitted concentration of half-maximal effect
# Outline: as §1
# [19] = TFE3-RCC UOK109 viability, measured here: UOK109 Z-AUC
# [20] = TFE3-RCC viability, measured here: UOK124 Z-AUC
# [21] = TFE3-RCC viability, measured here: UOK145 Z-AUC
# [22] = measured here: PEO1 parental Z-AUC
smiles,measurement,setting,value
C[C@]12CC[C@@H]3c4ccc(O)cc4CC[C@H]3[C@H]1C[C@@H](O)[C@H]2O,Potency,[1],inactive
same,Potency,[2],inactive
same,Potency,[3],inactive
same,z-score,[4]; [19],1.3
same,z-score,[4]; [20],0.473
same,z-score,[4]; [21],0.59
CC(C)(C(=O)NCC(F)(F)C(F)(F)F)C(=O)N[C@@H]1C(=O)Nc2ccccc2-c2ccccc21,Potency,[5],18.7 µM (active)
same,Potency,[6],3.32 µM (active)
same,Potency,[7],inactive
same,Potency,[2],inactive
same,Potency,[3],inactive
same,Z-AUC,[8],0.455 (inactive)
same,Z-AUC,[8]; [22],0.706
same,Z-AUC,[8]; measured here: PEO4 Z-AUC,0.383
CC(C)OC(=O)C(C)(C)Oc1ccc(C(=O)c2ccc(Cl)cc2)cc1,Potency,[1],inactive
same,Potency,[5],20.9 µM (active)
same,Potency,[7],18.7 µM (active)
same,Potency,[3],inactive
same,Z-AUC,[8],-0.547 (inactive)
same,Z-AUC,[8]; [22],-0.458
same,Z-AUC,[8]; measured here: PEO4 Z-AUC,0.0191
COc1cc(O)c2c(c1)C(=O)c1cc(C)cc(O)c1C2=O,Potency,[5],inactive
same,Potency,[6],inactive
same,Potency,[7],inactive
same,Potency,[2],inactive
same,outcome,[9],inactive
same,outcome,[10],inactive
same,outcome,[11],inactive
same,outcome,[12],inactive
same,max response,[13],1.06% (inactive)
same,outcome,[14],inactive
same,Potency,[15],inactive
same,outcome,[16],inactive
same,outcome,[17],inactive
same,z-score,[4]; [19],1.36
same,z-score,[4]; [20],1.13
same,z-score,[4]; [21],1.08
CC1(C)O[C@H]2C[C@@H]3[C@H]4CCC5=CC(=O)C=C[C@]5(C)[C@@]4(F)[C@@H](O)C[C@]3(C)[C@]2(C(=O)CO)O1,Potency,[5],inactive
same,Potency,[6],0.059 µM (active)
same,Potency,[7],0.003 µM (active)
same,Potency,[2],inactive
same,Potency,[18],0.0083 µM (active)
same,Potency,[3],inactive
CN(C)CCC=C1c2ccccc2COc2ccc(CC(=O)O)cc21,Potency,[5],inactive
same,Potency,[6],inactive
same,Potency,[7],inactive
same,Potency,[2],inactive
same,Potency,[18],inactive
same,Potency,[3],inactive
CC1(C)CCC[C@@]2(C)[C@@H]1CC[C@@]1(C)OC(=O)C[C@H]21,Potency,[5],inactive
same,Potency,[6],inactive
same,Potency,[7],2.09 µM (active)
same,Potency,[2],inactive
C=C1C(=O)[C@@]23C(CC[C@@H]1[C@H]2O)[C@@]12CO[C@]3(O)[C@@H](O)[C@@H]1C(C)(C)CC[C@@H]2O (stereo not given in full),Potency,[5],1.18 µM (active)
same,Potency,[6],1.66 µM (active)
same,Potency,[7],11.8 µM (active)
same,Potency,[2],7.43 µM (active)
same,Potency,[18],2.96 µM (active)
same,Potency,[3],2.35 µM (active)
same,Z-AUC,[8],-0.857 (inactive)
same,Z-AUC,[8]; [22],-1.05
same,Z-AUC,[8]; measured here: PEO4 Z-AUC,-1.08
COc1ccc(Cc2nccc3cc(OC)c(OC)cc23)cc1OC,Potency,[1],inactive
same,Potency,[7],inactive
same,Potency,[2],11.8 µM (active)
same,Potency,[18],18.7 µM (active)
same,Potency,[3],20.9 µM (active)
same,Z-AUC,[8],-1.7 (inactive)
same,Z-AUC,[8]; [22],-1.2
same,Z-AUC,[8]; measured here: PEO4 Z-AUC,0.243
